Results reported in the supplement of paper PMC10849652.
Targets with a hit are over-represented here; the source holds about 8,800 in all. About 0.5% of all pairs of compound and target were hits.

How the values were obtained:
Experiment in all cases: log2 fold change, soluble protein after heating vs DMSO (PISA); higher = thermal stabilisation; K562 lysate, 10 uM; active = over 0.2 and 3.5 SD of the protein, either way, in both replicates (recomputed)
[1] = compound: CCCS(=O)(=O)Nc1ccc(F)c(C(=O)c2c[nH]c3ncc(-c4ccc(Cl)cc4)cc23)c1F [vemurafenib]
In short: (§1)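 Thermal stability, expressed as log-two fold change relative to solvent controls, is given from duplicates. Crude K562 extract in PBS pH 7.4 with 1 mM MgCl2, at 1 mg/mL protein, was treated with 10 μM compound for 30 min and heated in aliquots for 3 min across 48°C-58°C. After pooling, adjustment to 0.5% NP-40 at 4°C and centrifugation at 21,000xg for 90 min, supernatant protein was measured by TMTpro 16plex LC-MS/MS with channel sums equalised.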

[2] = compound: CCCS(=O)(=O)Nc1ccc(F)c(C(=O)c2c[nH]c3ncc(Cl)cc23)c1F
In short: as §1

[3] = compound: CCN(CCCOc1ccc2c(Nc3cc(CC(=O)Nc4cccc(F)c4)[nH]n3)ncnc2c1)CCOP(=O)(O)O [barasertib]
In short: as §1

[4] = compound: CC[C@@H]1C(=O)N(C)c2cnc(Nc3ccc(C(=O)NC4CCN(C)CC4)cc3OC)nc2N1C1CCCC1
In short: as §1

[5] = compound: CC[C@@H]1C(=O)N(C)c2cnc(Nc3ccc(C(=O)N[C@H]4CC[C@H](N5CCN(CC6CC6)CC5)CC4)cc3OC)nc2N1C(C)C [volasertib]
In short: as §1

[6] = compound: CCn1c(C(=O)N(C2CC2)C2CC2)cc2c3c(ncn3C)c(Nc3cc(C)n(C)n3)nc21
In short: as §1

[7] = compound: CCn1cc(-c2ccnc3[nH]c(-c4cccc(CN(C)C)c4)cc23)c(-c2ccc(NC(=O)N(C)C)cc2)n1
In short: as §1

[8] = compound: CN1CCC(CNc2ccc3ncc(-c4cccc(OC(F)(F)F)c4)n3n2)CC1
In short: as §1

[9] = compound: CN1CCN(CCOc2cc(OC3CCOCC3)c3c(Nc4c(Cl)ccc5c4OCO5)ncnc3c2)CC1 [saracatinib]
In short: as §1

[10] = compound: CN1CCN(c2nc(C3=C(c4c[nH]c5ccccc45)C(=O)NC3=O)c3ccccc3n2)CC1 [sotrastaurin]
In short: as §1

Measured: log2 fold change

ADD1 isoform 4 (UniProt P35611)
Sequence of UniProt P35611 (P35611 whole entry, looked up): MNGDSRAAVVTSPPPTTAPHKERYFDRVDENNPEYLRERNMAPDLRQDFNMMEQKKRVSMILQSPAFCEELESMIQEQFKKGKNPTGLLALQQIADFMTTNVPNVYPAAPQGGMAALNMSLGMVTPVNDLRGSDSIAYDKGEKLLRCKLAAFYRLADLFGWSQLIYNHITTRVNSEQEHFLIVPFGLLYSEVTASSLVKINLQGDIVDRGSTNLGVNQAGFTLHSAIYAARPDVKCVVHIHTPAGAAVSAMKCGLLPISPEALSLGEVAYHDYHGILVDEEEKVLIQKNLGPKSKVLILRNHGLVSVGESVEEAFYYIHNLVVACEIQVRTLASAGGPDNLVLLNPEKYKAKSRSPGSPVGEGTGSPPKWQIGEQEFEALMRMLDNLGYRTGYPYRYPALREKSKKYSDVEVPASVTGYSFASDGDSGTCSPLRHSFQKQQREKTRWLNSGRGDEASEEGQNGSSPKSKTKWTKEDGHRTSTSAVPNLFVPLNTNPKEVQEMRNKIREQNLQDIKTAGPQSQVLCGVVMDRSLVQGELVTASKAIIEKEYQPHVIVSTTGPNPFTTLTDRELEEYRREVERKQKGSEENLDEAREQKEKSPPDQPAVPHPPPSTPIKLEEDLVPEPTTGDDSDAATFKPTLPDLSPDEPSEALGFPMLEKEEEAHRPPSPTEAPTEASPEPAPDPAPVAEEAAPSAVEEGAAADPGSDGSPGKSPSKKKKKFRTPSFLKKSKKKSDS
inactive: [1] 0.061 | [2] -0.003 | [3] -0.089 | [4] 0.164 | [5] 0.061 | [6] -0.345 | [7] -0.61 | [8] 0.397 | [9] 0.083

ADD1 isoform 3 (UniProt P35611)
inactive: [1] -0.025 | [2] -0.002 | [3] -0.001 | [4] 0.036 | [5] 0.007 | [6] -0.002 | [7] -0.013 | [8] 0.054 | [9] 0.002 | [10] 0

ABHD12 isoform 2 (UniProt Q8N2K0)
Sequence of UniProt Q8N2K0 (Q8N2K0 whole entry, looked up): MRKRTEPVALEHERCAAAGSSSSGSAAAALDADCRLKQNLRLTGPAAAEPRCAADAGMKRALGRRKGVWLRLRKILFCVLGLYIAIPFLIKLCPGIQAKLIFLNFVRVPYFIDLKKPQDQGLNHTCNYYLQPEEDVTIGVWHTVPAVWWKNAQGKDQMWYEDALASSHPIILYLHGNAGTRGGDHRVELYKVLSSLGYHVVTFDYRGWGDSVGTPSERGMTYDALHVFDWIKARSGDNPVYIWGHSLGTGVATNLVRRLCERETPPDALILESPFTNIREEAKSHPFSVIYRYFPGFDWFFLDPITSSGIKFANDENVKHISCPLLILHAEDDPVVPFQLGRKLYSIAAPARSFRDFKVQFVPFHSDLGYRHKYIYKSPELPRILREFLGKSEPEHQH
inactive: [1] -0.049 | [2] 0.077 | [3] -0.015 | [4] 0.034 | [5] 0.006 | [6] -0.055 | [7] 0.119 | [8] -0.111 | [9] -0.039 | [10] 0.018

ACIN1 (UniProt E7EQT4)
inactive: [1] -0.057 | [2] 0.026 | [3] -0.021 | [4] -0.011 | [5] 0.045 | [6] 0.048 | [7] -0.321 | [8] 0.127 | [9] -0.016 | [10] 0.047

ARHGAP25 isoform 4 (UniProt P42331)
Sequence of UniProt P42331 (P42331 whole entry, looked up): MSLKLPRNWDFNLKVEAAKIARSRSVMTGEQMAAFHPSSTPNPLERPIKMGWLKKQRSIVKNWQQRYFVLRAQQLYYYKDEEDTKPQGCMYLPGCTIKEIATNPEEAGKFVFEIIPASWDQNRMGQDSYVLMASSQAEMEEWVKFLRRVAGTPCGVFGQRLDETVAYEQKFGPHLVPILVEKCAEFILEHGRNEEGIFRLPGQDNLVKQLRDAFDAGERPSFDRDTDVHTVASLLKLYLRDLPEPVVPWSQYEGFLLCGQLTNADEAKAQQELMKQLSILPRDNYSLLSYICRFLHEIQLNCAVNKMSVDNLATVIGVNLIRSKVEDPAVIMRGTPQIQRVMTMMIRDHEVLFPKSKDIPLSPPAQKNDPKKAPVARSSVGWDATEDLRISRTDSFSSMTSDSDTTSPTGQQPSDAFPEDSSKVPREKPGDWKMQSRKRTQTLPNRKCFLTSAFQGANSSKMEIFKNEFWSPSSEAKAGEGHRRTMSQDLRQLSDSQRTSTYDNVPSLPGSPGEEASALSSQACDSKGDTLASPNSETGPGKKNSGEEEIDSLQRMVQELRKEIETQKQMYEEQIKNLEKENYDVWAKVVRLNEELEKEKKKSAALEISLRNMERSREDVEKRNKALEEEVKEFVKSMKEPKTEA
inactive: [1] 0.021 | [2] 0.049 | [3] 0.081 | [4] -0.045 | [5] -0.029 | [6] -0.032 | [7] -0.012 | [8] 0.019 | [9] -0.034 | [10] 0.043

ACBD6 (UniProt Q9BR61)
Sequence of UniProt Q9BR61 (Q9BR61 whole entry, looked up): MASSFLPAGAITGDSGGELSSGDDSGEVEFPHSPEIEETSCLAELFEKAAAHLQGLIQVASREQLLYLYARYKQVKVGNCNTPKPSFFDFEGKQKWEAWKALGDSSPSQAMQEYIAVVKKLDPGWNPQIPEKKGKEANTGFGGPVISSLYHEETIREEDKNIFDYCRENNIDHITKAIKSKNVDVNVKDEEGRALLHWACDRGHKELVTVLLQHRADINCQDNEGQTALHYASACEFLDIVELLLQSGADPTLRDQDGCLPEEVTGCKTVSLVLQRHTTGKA
inactive: [1] 0.028 | [2] 0.035 | [3] -0.006 | [4] -0.025 | [5] -0.082 | [6] 0.013 | [7] -0.009 | [8] 0.006 | [9] -0.015 | [10] 0.014

AIMP1 isoform 2 (UniProt Q12904)
Sequence of UniProt Q12904 (Q12904 whole entry, looked up): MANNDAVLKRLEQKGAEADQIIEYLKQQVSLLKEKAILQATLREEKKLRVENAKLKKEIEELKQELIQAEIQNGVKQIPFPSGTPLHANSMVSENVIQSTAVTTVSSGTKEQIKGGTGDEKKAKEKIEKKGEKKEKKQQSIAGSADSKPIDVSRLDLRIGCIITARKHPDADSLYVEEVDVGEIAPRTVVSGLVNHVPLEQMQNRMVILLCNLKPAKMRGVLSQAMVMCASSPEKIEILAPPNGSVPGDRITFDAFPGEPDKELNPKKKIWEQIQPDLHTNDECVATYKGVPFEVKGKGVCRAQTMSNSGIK
inactive: [1] 0.001 | [2] 0.018 | [3] 0.015 | [4] -0.036 | [5] -0.057 | [6] 0.025 | [7] -0.024 | [8] -0.081 | [9] 0.023 | [10] -0.001

APOBEC3C (UniProt Q9NRW3)
inactive: [1] -0.027 | [2] 0.021 | [3] -0.006 | [4] 0.075 | [5] -0.014 | [6] -0.081 | [7] -0.038 | [8] 0.034 | [9] 0.018 | [10] 0.114

ASNS (UniProt P08243)
Sequence of UniProt P08243 (P08243 whole entry, looked up): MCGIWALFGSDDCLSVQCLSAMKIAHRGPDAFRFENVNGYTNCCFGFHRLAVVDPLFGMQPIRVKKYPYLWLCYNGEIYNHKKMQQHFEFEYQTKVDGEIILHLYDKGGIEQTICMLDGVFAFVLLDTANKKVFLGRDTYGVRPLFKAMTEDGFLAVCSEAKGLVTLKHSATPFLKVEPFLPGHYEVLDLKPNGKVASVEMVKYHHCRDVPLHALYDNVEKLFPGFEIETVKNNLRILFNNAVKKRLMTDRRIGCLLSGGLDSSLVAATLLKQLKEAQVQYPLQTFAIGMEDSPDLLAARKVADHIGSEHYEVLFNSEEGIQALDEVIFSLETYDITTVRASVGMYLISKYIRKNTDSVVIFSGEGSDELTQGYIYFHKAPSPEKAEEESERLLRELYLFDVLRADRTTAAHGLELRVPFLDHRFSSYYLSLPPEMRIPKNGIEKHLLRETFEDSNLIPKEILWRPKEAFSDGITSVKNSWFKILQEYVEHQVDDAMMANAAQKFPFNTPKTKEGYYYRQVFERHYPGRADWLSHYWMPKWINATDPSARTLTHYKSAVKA
inactive: [1] -0.002 | [2] -0.002 | [3] 0.025 | [4] -0.056 | [5] -0.047 | [6] 0.005 | [7] 0.031 | [8] -0.03 | [9] 0.022 | [10] 0.014

ACADM isoform 2 (UniProt P11310)
Sequence of UniProt P11310 (P11310 whole entry, looked up): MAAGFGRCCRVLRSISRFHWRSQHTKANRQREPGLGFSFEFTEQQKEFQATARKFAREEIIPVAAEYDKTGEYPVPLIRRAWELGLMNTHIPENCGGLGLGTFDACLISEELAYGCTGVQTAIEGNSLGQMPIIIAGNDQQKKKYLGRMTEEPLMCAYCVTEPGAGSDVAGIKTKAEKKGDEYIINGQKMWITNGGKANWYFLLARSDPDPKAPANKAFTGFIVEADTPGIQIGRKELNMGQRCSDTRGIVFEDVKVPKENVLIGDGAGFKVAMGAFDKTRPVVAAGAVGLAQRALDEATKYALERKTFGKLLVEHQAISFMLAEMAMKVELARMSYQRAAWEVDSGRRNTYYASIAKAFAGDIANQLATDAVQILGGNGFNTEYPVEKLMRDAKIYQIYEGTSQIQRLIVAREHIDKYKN
inactive: [1] 0.02 | [2] -0.011 | [3] 0.069 | [4] 0.001 | [5] -0.062 | [6] -0.051 | [7] -0.031 | [8] -0.046 | [9] -0.023
active: [10] 0.67

AKAP11 (UniProt Q9UKA4)
inactive: [1] -0.272 | [2] -0.029 | [3] 0.082 | [4] 0.051 | [5] 0.038 | [6] -0.055 | [7] 0.044 | [8] -0.024 | [9] 0.028 | [10] -0.103

ADAMTS5 (UniProt Q9UNA0)
active: [7] -0.939
inactive: [1] 0.063 | [2] 0.047 | [3] 0.038 | [4] 0.066 | [5] 0.038 | [6] -0.15 | [8] 0.292 | [9] 0.083 | [10] -0.045

ACSL1 (UniProt P33121)
Sequence of UniProt P33121 (P33121 whole entry, looked up): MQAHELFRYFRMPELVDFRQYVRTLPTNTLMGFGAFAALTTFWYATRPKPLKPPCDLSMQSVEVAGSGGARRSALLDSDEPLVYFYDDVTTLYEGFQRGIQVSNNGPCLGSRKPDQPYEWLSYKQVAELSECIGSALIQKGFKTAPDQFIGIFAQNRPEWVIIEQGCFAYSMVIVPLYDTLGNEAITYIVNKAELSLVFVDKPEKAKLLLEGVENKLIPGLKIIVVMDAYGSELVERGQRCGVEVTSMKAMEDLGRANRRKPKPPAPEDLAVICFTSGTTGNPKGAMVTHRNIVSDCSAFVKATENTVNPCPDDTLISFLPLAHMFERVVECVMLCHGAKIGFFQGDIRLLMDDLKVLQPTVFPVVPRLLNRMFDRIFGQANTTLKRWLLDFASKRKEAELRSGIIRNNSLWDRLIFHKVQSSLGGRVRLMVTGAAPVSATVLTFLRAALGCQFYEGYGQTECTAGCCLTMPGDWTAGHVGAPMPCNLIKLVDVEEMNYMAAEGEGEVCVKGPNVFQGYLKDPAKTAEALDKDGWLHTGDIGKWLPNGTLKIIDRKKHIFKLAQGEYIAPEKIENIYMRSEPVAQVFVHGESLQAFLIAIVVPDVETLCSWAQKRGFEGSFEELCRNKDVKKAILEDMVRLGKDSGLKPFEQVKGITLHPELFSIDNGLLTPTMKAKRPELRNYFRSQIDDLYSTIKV
inactive: [1] 0.021 | [2] 0.023 | [3] 0.046 | [4] -0.054 | [5] -0.1 | [6] 0.038 | [7] -0.014 | [8] -0.242 | [9] -0.066 | [10] -0.002

ACAA1 (UniProt P09110)
Sequence of UniProt P09110 (P09110 whole entry, looked up): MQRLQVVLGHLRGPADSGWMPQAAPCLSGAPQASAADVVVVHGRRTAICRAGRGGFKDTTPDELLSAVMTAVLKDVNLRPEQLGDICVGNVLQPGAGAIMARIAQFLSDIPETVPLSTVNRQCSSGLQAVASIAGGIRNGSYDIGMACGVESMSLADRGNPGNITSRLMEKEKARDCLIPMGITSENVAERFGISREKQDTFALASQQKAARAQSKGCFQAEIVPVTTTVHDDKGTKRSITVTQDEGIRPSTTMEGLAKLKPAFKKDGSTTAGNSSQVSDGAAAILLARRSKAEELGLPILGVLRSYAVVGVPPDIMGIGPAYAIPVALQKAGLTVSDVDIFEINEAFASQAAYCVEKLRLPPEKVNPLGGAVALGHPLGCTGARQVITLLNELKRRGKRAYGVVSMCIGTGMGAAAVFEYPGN
inactive: [1] 0.034 | [2] 0.033 | [3] -0.027 | [4] 0.006 | [5] 0.036 | [6] 0.001 | [7] -0.049 | [8] 0.039 | [9] 0.002 | [10] -0.004

ANXA5 (UniProt P08758)
Sequence of UniProt P08758 (P08758 whole entry, looked up): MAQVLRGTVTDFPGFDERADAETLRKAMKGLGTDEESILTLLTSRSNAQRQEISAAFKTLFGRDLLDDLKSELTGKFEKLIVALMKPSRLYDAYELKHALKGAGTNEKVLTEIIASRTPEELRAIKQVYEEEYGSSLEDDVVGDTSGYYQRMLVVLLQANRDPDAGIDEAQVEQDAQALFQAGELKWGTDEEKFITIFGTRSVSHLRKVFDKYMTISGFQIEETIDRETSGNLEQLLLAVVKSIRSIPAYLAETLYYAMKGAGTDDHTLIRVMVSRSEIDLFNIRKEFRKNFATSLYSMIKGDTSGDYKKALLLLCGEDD
inactive: [1] -0.034 | [2] -0.011 | [3] 0.003 | [4] -0.073 | [5] -0.001 | [6] 0.059 | [7] 0.022 | [8] -0.064 | [9] -0.008 | [10] 0.024
